Data published in PubChem BioAssay (EPA / NIEHS).
Calls of active or inactive are those of the source. How the source made its calls: active means hit-call score of the fitted dose curve at least 0.9, where 1 is the maximum; inactive means score below 0.9.

Assay: APR_HepG2_P-H2AX_24hr: Apredica 24-hour HepG2 Assay for H2AX Phosphorylation (AID 2282920)
Details: high-content imaging, actives raise or lower the signal
Experimental: APR_HepG2_24hr is a cell-based, multiplexed-readout assay that uses HepG2, a human liver cell line, with measurements taken at 24 hours after chemical dosing in a 384-well plate.APR_HepG2_P-H2AX_24hr is one of 10 assay component(s) measured or calculated from the APR_HepG2_24hr assay. It is designed to make measurements of dna content, a form of viability reporter, as detected with fluorescence intensity signals by HCS Fluorescent Imaging technology.Data from the assay component APR_HepG2_P-H2AX_24hr was analyzed into 1 assay endpoint. This assay endpoint, APR_HepG2_P-H2AX_24hr, was analyzed with bidirectional fitting relative to DMSO as the negative control and baseline of activity. Using a type of viability reporter, measures of protein for gain or loss-of-signal activity can be used to understand the signaling at the pathway-level as they relate to the gene . Furthermore, this assay endpoint can be referred to as a primary readout, because this assay has produced multiple assay endpoints where this one serves a signaling function. To generalize the intended target to other relatable targets, this assay endpoint is annotated to the dna binding intended target family, where the subfamily is cellular response to DNA damage stimulus.
Cells were treated with dimethyl sulfoxide (DMSO) as a solvent control at a final concentration of 0.5% v/v or with compounds in DMSO with a resulting final DMSO concentration of 0.5% v/v. Compound treatment was done at concentrations of 0.39, 0.78, 1.56, 3.12, 6.24, 12.5, 25, 50, 100, and 200 uM in duplicate on each plate. Cells were treated with compounds for 1, 24, or 72 hr. Carbonyl […] m-chloro-phenylhydrazone (CCCP) and taxol were used as positive controls for mitochondrial function and cytoskeletal stability, respectively; DMSO served as the negative control for this experiment. Cells were fixed by the direct addition of 50 uL formaldehyde in Hank's Balanced Salt Solution (HBSS) to a final concentration of 3.7%. After incubation in the fixation medium for 30 min at room temperature (293-298 K), cells were rinsed twice with HBSS and treated with cell permeabilization buffer (16 uL of 0.5% Triton X-100) for 10 min at room temperature (293-298 K) before labeling. For mitochondrial membrane potential and mitochondrial measurements, pre-fixed cells were incubated with 50 uL of MitoTracker Red CMXRos (Invitrogen) at a concentration of 250 nM for 30 min before fixation. In the remaining cases, post-fixed cells were labeled by incubation with a multiplexed mixture of primary antibodies in HBSS for 60 min at room temperature (293-298 K) to detect immunoreactivity of c-Jun (1:500), phospho-histone H3 (1:100), phospho-histone H2A.x (1:200), p53 (1:400), alpha-tubulin (1:200) and Hoechst 33342 (2 ug/mL). Cells were labeled for multiplexed imaging on two separate plates: a) Hoechst 33342, MitoTracker Red, phospho-histone H3, and alpha-tubulin, and b) Hoechst 33342, phospho-histone H2A.x, and c-Jun. A final rinse with HBSS (50 uL) was performed before analysis. The primary and secondary antibodies for the proteins were phospho-histone H3 (rabbit anti-phospho-histone H3 and FITC-donkey anti-rabbit IgG), phospho-histone H2A.x (mouse anti-phospho-histone H2A.x and FITC-donkey anti-mouse IgG), c-Jun (rabbit anti-phospho-c-Jun and Cy3-donkey anti-rabbit IgG), p53 (sheep anti-p53 and Cy5-donkey anti-sheep IgG), alpha-tubulin (mouse anti-alpha-tubulin and Cy5-donkey anti-mouse IgG). These antibodies are available as the CellCiphr HepG2 assay kit (Millipore).Digital images of each well were captured using a Cellomics ArrayScan VTI (Thermo Scientific Cellomics) (0.8 NA objective, 0.63x optical coupler, and XF-93 filter set) at 20x magnification. The images were acquired using the autofocus feature of the ArrayScan instrument, which entails the following steps. First, the camera focuses on channel 1 (Hoechst 33342), where nuclei are identified. Second, a Z offset of 1 um is used for capturing mitochondria (MitoTracker Red). […]

Question: With `Clc1cc(Cl)c2c(c1)N=C1CCCCCN1C2` as the compound, how does the outcome read?
Answer: inactive

Question: Which AC50 does the source give for `Cc1cc2c(cc1C(F)(F)F)N(C(=O)Nc1ccc(Oc3cccnc3C)nc1)CC2` here?
Answer: 43 µM (active)

Question: For `CCN(Cc1cccc(S(=O)(=O)O)c1)c1ccc(C(=C2C=CC(=[N+](CC)Cc3cccc(S(=O)(=O)O)c3)C=C2)c2ccccc2S(=O)(=O)[O-])cc1`, which outcome is on record?
Answer: inactive

Question: With `O=C=NCCCCCCN=C=O` as the compound, how does the outcome read?
Answer: inactive

Question: Which outcome does the source give for `NC(=O)c1nc(-c2cccc(-c3cc(F)ccc3OCC(F)(F)C(F)(F)F)c2)n[nH]1` here?
Answer: inactive

Question: With `CN1C(=O)N(c2ccccc2Br)Cc2cnc(Nc3ccc4c(c3)OCC(CO)O4)nc21` (stereo not given) as the compound, how does the AC50 read?
Answer: 5.05 µM (active)

Question: Which AC50 does the source give for `c1ccc(C[n+]2cccc3ccccc32)cc1` here?
Answer: 106 µM (active)

Question: With `O=CCCCC=O` as the compound, how does the outcome read?
Answer: inactive

Question: Which outcome does the source give for `O=C(O)Cn1c(=O)n(Cc2ccc(Br)cc2F)c(=O)c2ccc(Cl)cc21` here?
Answer: inactive

Question: For `Cc1ncc(CO)c(CO)c1O`, which outcome is on record?
Answer: inactive

Question: Which outcome does the source give for `CC[C@@H]1C[C@H](N(Cc2cc(C(F)(F)F)cc(C(F)(F)F)c2)C(C)=O)c2cc(C(F)(F)F)ccc2N1C(=O)OC(C)C` here?
Answer: inactive

Question: Which outcome does the source give for `Oc1ccc2ccccc2c1` here?
Answer: inactive

Question: For `CCN(CC)C(=O)c1cc(S(=O)(=O)Cc2ccccc2)c(N2CCC(c3ccccc3)CC2)cc1N(CC)CCN(C)C`, which AC50 is on record?
Answer: 1.93 µM (active)

Question: With `CN1C(=O)CC[C@H]1c1cccnc1` as the compound, how does the outcome read?
Answer: inactive

Question: Which outcome does the source give for `OC12N=C(c3ccccc3)SC1Cc1cc(Cl)ccc12` (stereo not given) here?
Answer: inactive

Question: With `O=C1CCC(C2CCCCC2)CC1` as the compound, how does the outcome read?
Answer: inactive

Question: Which outcome does the source give for `O=C(O)c1ccccc1C(=O)OCc1ccccc1` here?
Answer: inactive

Question: For `CCOC(=O)O[C@H](C)OC(=O)c1ccc2c(c1)cc(C(=O)NC1CCN(C(C)C)CC1)n2Cc1cc(-c2ccc(Cl)s2)on1`, which AC50 is on record?
Answer: 94.5 µM (active)

Question: For `CC(C)(c1cc(Br)c(O)c(Br)c1)c1cc(Br)c(O)c(Br)c1`, which AC50 is on record?
Answer: 70.7 µM (active)

Question: For `CCCC(=O)OCCC(C)C`, which outcome is on record?
Answer: inactive

Question: With `COc1cccc([C@H](O)C2CCN(CCc3ccc(F)cc3)CC2)c1OC` as the compound, how does the outcome read?
Answer: inactive

Question: Which AC50 does the source give for `COc1ccc2cc(S(=O)(=O)N[C@H](CC(=O)N[C@H](Cc3ccc(CN4[C@H](C)CCC[C@@H]4C)cc3)C(=O)N(C)C(C)C)c3ccc4c(c3)OCO4)ccc2c1` here?
Answer: 21.8 µM (active)

Question: Which outcome does the source give for `CCCCOC(=O)c1ccc(O)cc1` here?
Answer: inactive

Question: With `CC1=CC(=O)/C(=C(/C)O)C(=O)O1` as the compound, how does the outcome read?
Answer: inactive

Question: Which AC50 does the source give for `CC/C(=C(/CC)c1ccc(O)cc1)c1ccc(O)cc1` here?
Answer: 33.1 µM (active)

Question: With `Cc1c2ccccc2c(C)c2c1ccc1ccccc12` as the compound, how does the AC50 read?
Answer: 19.8 µM (active)

Question: With `Cc1cn([C@H]2C[C@H](N=[N+]=[N-])[C@@H](CO)O2)c(=O)[nH]c1=O` as the compound, how does the outcome read?
Answer: inactive

Question: With `Cc1ccc(C(C)C)cc1` as the compound, how does the outcome read?
Answer: inactive

Question: Which outcome does the source give for `Cc1occc1C(=O)Nc1ccc(C(=O)N2CCC(F)(F)/C(=C\C(=O)N3CCC(N4CCCCC4)CC3)c3ccccc32)cc1` here?
Answer: inactive

Question: For `Cc1ccc2oc(CN(Cc3ccccc3)C(=O)Nc3c(F)cc(F)cc3F)c(-c3ccc(Cl)cc3)c2c1`, which outcome is on record?
Answer: inactive

Question: With `O=c1[nH]sc2ccccc12` as the compound, how does the AC50 read?
Answer: 5.7 µM (active)

Question: Which AC50 does the source give for `Cc1cc(F)ccc1-c1cc(N2CC[C@@H](O)[C@H]2CO)ncc1N(C)C(=O)C(C)(C)c1cc(C(F)(F)F)cc(C(F)(F)F)c1` here?
Answer: 53.8 µM (active)

Question: For `COCC(C)OCC(C)OCC(C)O` (stereo not given), which outcome is on record?
Answer: inactive

Question: For `CC(=O)N1CCN(c2ccc(OC[C@H]3CO[C@](Cn4ccnc4)(c4ccc(Cl)cc4Cl)O3)cc2)CC1`, which outcome is on record?
Answer: inactive

Question: For `NCc1cccc(C2CCN(C(=O)c3ccc(C#Cc4ccccc4F)o3)CC2)c1`, which AC50 is on record?
Answer: 18.6 µM (active)

Question: Which outcome does the source give for `CCN(Cc1cccnc1)C(=O)c1cccc(Cl)c1[C@]1(C)C(=O)N(Cc2ccc(OC)cc2OC)c2ccc(Cl)cc21` here?
Answer: inactive

Question: For `CCCCCc1ccc(N)cc1`, which outcome is on record?
Answer: inactive

Question: For `O=C1O[C@H]([C@@H](O)CO)C(O)=C1O`, which outcome is on record?
Answer: inactive

Question: With `O=C1c2ccccc2C(=O)N1CCc1noc(-c2ccc(CN3CCCCCC3)s2)n1` as the compound, how does the outcome read?
Answer: inactive

Question: For `CCCCCCCCOC(=O)c1cc(O)c(O)c(O)c1`, which AC50 is on record?
Answer: 45.6 µM (active)
